Measured values: PubChem BioAssay AID1259343 (VanderVen Lab, College of Veterinary Medicine, Cornell …, 2017)
Among all 6,200 compounds or so, about 2,900 (47%) were called active. No stated cut-off is given here; in the data, active means inhibition above about 50%; inactive means the rest. The set was probably picked from earlier hits. Some of the results follow.

test: Mycobacterium tuberculosis growth inhibition, primary screen (AID 1259343); details: inhibition: at 10 µM, stronger effect = higher value; outcome: 10 uM

Row | Compound | inhibition
1 | Cc1cc(Cl)cc2sc(N(CCCn3ccnc3)C(=O)/C=C/c3cccs3)nc12 | 75.5% (active)
2 | O=C1N(c2ccc3c(c2)OCO3)C(c2cccc(F)c2)C1(F)F (stereo unspecified) | 27% (inactive)
3 | N#CC(=Cc1ccc([N+](=O)[O-])o1)C(=O)NCc1ccco1 | 49.5% (inactive)
4 | O=C(c1csc(COc2ccc(F)cc2F)n1)N1CCCC1 | -0.05% (inactive)
5 | N#Cc1ccc(OCC(O)Cn2nnc(-c3ccc(Cl)cc3)n2)cc1 (stereo unspecified) | 49.3% (inactive)
6 | COc1ccc(N=c2scc(-c3cc4ccccc4o3)n2CC2CCCO2)cc1 (stereo unspecified) | 77% (active)
7 | CCC1CCc2nc(NC(=O)Cc3c(C)noc3C)sc2C1 (stereo unspecified) | 36.4% (inactive)
8 | N#CSc1ccc(N)c(Cl)c1 | 94.6% (active)
9 | O=[N+]([O-])c1ccc(Sc2ccc([N+](=O)[O-])cc2)cc1 | 57.3% (active)
10 | COc1ccc(CCCc2n[nH]c(=S)o2)cc1 | 99.7% (active)
11 | Cc1nc(N)sc1-c1ccc([N+](=O)[O-])o1 | -7.32% (inactive)
12 | CCOc1ccc(C2=NCC(CSc3n[nH]c(N)n3)S2)cc1 (stereo unspecified) | 19.9% (inactive)
13 | CCc1c(C)nc(-n2nc(C)cc2NC(=O)c2ccccc2C)[nH]c1=O | 12.6% (inactive)
14 | CCN(C(=O)c1ccc2c(=O)n(CC)c(=O)[nH]c2c1)c1ccccc1C | -22.1% (inactive)
15 | CCCCc1ccc(Nc2nnc(SCC(=O)NCC)s2)cc1 | 83.3% (active)
16 | C=C(C)NC(=S)Nc1nccs1 | 7.83% (inactive)
17 | O=C(c1ccc(Cl)s1)N1CCCC(Nc2ccc3c(c2)OCO3)C1 (stereo unspecified) | 44.6% (inactive)
18 | Cc1ccc(C(=O)OC(C)CN2CCN(C)CC2)cc1 (stereo unspecified) | -10.1% (inactive)
19 | O=C(CC1CC2CCC1C2)N1CCN(c2ccccc2O)CC1 (stereo unspecified) | 85.9% (active)
20 | COC(=O)COc1ccc2c(=O)c(Oc3ccc(OC)cc3)coc2c1 | 8.04% (inactive)
21 | Cc1cc(C)[n+]2c(-c3ccccc3)csc2n1 | 80% (active)
22 | Cc1ccc(-n2c(Cl)c(Cl)nc(Cl)c2=O)cc1 | 102% (active)

Row | Compound | inhibition
23 | C=CCN=c1scc(-c2ccc(OC(F)F)cc2)n1N=C(C)c1ccc2c(c1)OCCO2 | 87% (active)
24 | O=C(NCC1CC1)c1cc(-c2ccc(Br)cc2)n[nH]1 | 2.7% (inactive)
25 | COc1ccc(OCC(=O)Nc2cc(-c3cccs3)nn2-c2nc(C)cc(=O)[nH]2)cc1 | 99.1% (active)
26 | Cc1csc2nc(CNc3cccc(C#Cc4cccs4)c3)cc(=O)n12 | 60.6% (active)
27 | O=S(=O)(Nc1ccc(Cl)cc1)c1ccc(F)c(F)c1F | 95.7% (active)
28 | COc1ccc(-c2cnnc(NCCC3=CCCCC3)n2)c(OC)c1 | inactive
29 | Cn1cnnc1SCC(=O)Nc1ccc2c(c1)OC(F)(F)O2 | 16.7% (inactive)
30 | O=c1cccnn1CCNS(=O)(=O)c1ccc(Cl)s1 | 99.9% (active)
31 | CN(Cc1ccc(-n2cccn2)cc1)S(=O)(=O)c1cccs1 | 10.7% (inactive)
32 | O=C(CCl)Nc1ccc(OC(F)F)c(Cl)c1 | 86.6% (active)
33 | COC(=O)c1cccc(NC(=O)N2CCN(CCCOC(c3ccc(Cl)cc3)c3ccc(Cl)cc3)CC2)c1 | 13.4% (inactive)
34 | CCN(CC(C)C#N)C(=O)Nc1ccc(-c2csnn2)cc1 (stereo unspecified) | 80.5% (active)
35 | O=S(=O)(c1cccs1)n1nnc2ccccc21 | 52.1% (active)
36 | O=C(CSc1nnc(Cc2ccccc2)o1)c1ccc2ccccc2c1 | 67.7% (active)
37 | COc1cccc(CC2(CO)CCCN(C(=O)Nc3cccc(C(F)(F)F)c3)C2)c1 (stereo unspecified) | 11% (inactive)
38 | CCCCN(C)S(=O)(=O)c1ccc(NC(=O)c2ccc(OC)nc2)cc1 | 88% (active)
39 | Cc1ccc(S(=O)(=O)N=[N+]([O-])C2([N+](=O)[O-])COC(C)OC2)cc1 (stereo unspecified) | 102% (active)
40 | CC(NC(=O)c1cc(Cl)ccc1F)c1ccc(Cl)s1 (stereo unspecified) | 41.4% (inactive)
41 | COC(=O)c1cc(-c2ccc(C)cc2)on1 | 88.9% (active)
42 | COC(=O)C1=C(C)N(C)C(=O)C12c1ccccc1-c1oc(N)nc12 (stereo unspecified) | 58.3% (active)
43 | O=c1[nH]c(=S)[nH]nc1-c1ccc(F)c(F)c1 | 80.3% (active)
44 | O=C1CC(NC(=O)C(F)(F)F)=NN1c1ccccc1 | 70.9% (active)

Row | Compound | inhibition
45 | CC(C)(C)c1ccccc1NS(=O)(=O)c1ccc(Cl)s1 | 23.7% (inactive)
46 | CCc1cc(=O)[nH]c(-n2nc(C)cc2NC(=O)C2CC(=O)N(c3ccc(C)c(C)c3)C2)n1 (stereo unspecified) | 101% (active)
47 | COCc1cccc(C(=O)Nc2ccc(C(C)(C)C)cc2)c1 | 60.8% (active)
48 | O=C(NC1CCCCC1)c1c(O)nc2ccccn2c1=O | 42.4% (inactive)
49 | CC(C)NC(=O)Nc1cccc(C(=O)Nc2ccc(C(C)C)cc2)c1 | 35.6% (inactive)
50 | Brc1ccc(Oc2nnc(-c3ccccc3)s2)cc1 | 43.2% (inactive)
51 | COc1ccc(OCCSCc2nc3sc4c(c3c(=O)[nH]2)CCC(C)C4)cc1 (stereo unspecified) | 54.4% (active)
52 | Cc1ccc(-c2ccc(SCC(N)=O)nn2)cc1C | 37.8% (inactive)
53 | COc1cc(OC)nc(Nc2nc(C(N)Cc3ccc(F)cc3)cs2)n1 (stereo unspecified) | 71.1% (active)
54 | CNC(=O)COc1ccc(Oc2ccc(C)cc2)cc1 | 25.8% (inactive)
55 | Cc1cc(NC(=O)Cc2cc(-c3ccc4c(c3)CC(C)O4)on2)no1 (stereo unspecified) | 34.1% (inactive)
56 | Cc1ccc(Sc2ccccc2N2CCNCC2)c(C)c1 | 83.7% (active)
57 | O=C(Cc1cc(-c2cc3ccccc3o2)on1)NCCC1=CCCCC1 | 32.4% (inactive)
58 | Cc1nn2c(-c3cccc(C(F)(F)F)c3)cc(C(=O)O)nc2c1-c1ccccc1 | 89.3% (active)
59 | CCOc1ccc(N=Nc2c(C)n[nH]c2C)cc1 | -45% (inactive)
60 | COc1cccc(-c2ccccc2NC(=O)C2CCN(CCC(C)c3ccc(C)o3)CC2)c1 (stereo unspecified) | 80.1% (active)
61 | CCOc1ccc(NC(=O)COC(=O)c2ccc(Cl)cc2O)cc1 | 94.7% (active)
62 | C=C(Br)Cn1c(C=Cc2ccccc2)nc2ccccc21 | 89.4% (active)
63 | COC(=O)c1sc2c(c1N)CCC(C(C)(C)C)C2 (stereo unspecified) | 29.1% (inactive)
64 | CCOC(=O)C(=O)N1CCC(c2nc(-c3ccc(F)c(F)c3)no2)CC1 | 75.8% (active)
65 | COc1ccccc1C(=O)Nc1ccc2c(c1)CN(Cc1c[nH]c3ccccc13)CC2 | 45.8% (inactive)
66 | O=C(Nc1ccc(F)cc1F)N1CCC(Cc2ccc(C(F)(F)F)cc2)CC1 | 62.3% (active)

Row | Compound | inhibition
67 | O=C(NCc1ccc(Oc2ccc(F)cc2)cc1)C1CC=CCC1 (stereo unspecified) | 88.9% (active)
68 | O=C(NCc1ccoc1)N1CCN(Cc2ccc(Cl)s2)CC1 | 2.21% (inactive)
69 | Oc1ccc(C2=CCN(c3nnc(Br)s3)CC2)cc1 | 95.1% (active)
70 | CC1CN(C(=O)c2ccc(NC(=O)C3CC3)cc2)c2ccccc2O1 (stereo unspecified) | 87.7% (active)
71 | COCCNC(=S)NN=C(C)c1ccc(Cl)s1 | 79.3% (active)
72 | C=C(C)CSc1nnc2c(n1)[nH]c1ccccc12 | 61.6% (active)
73 | CC(C(=O)NCc1ccccc1Cl)n1nnc(-c2ccco2)n1 (stereo unspecified) | 56.3% (active)
74 | O=S(=O)(NCc1ccc2c(c1)OCO2)c1ccc(F)c(C(F)(F)F)c1 | 26.9% (inactive)
75 | CCCCCCCCN1C(=O)CC(=O)NC1=S | 27.6% (inactive)
76 | CN(C)c1ccc(C=Cc2ccc3c4ccccc4ccc3[n+]2-c2ccccc2)cc1 | -1.83% (inactive)
77 | c1cnc2c(c1)ccc1cccnc12 | 95.2% (active)
78 | Cc1ccc(C2=CC(c3ccc(Cl)cc3)n3nnnc3N2)cc1 (stereo unspecified) | 102% (active)
79 | O=C(Nc1ccc(-c2cnc(C3CC3)o2)cc1)C1CCCC1 | -17.9% (inactive)
80 | CN(c1cccc(O)c1)S(=O)(=O)c1cc(Cl)sc1Cl | -2.74% (inactive)
81 | CN(C)S(=O)(=O)c1ccc(CNc2cc(F)ccc2Cl)o1 | -3.01% (inactive)
82 | COc1ccc(OCCCCOc2ccccc2F)cc1 | 57.2% (active)
83 | O=C1NC(=S)SC1=Cc1cccc(C(F)(F)F)c1 | 14.4% (inactive)
84 | CCCCCCCCN=C1NC(=O)CS1 | 95.8% (active)
85 | CC(C)c1ccccc1OCCOc1cccc2cccnc12 | 61.7% (active)
86 | O=C(O)c1ccc(OS(=O)(=O)c2ccc(Cl)c(Cl)c2)cc1 | 35.4% (inactive)
87 | S=C(NN=C1CC2CC=CC12)NC1CCCCC1 (stereo unspecified) | 1.05% (inactive)
88 | CCN1CCc2c(sc(NC(=O)C3CC3)c2-c2nc3ccccc3s2)C1 | 36% (inactive)

Row | Compound | inhibition
89 | O=C(Nc1ccc(-c2ccco2)cc1)C1CCCN(C(=O)CCN2CCCO2)C1 (stereo unspecified) | 82.8% (active)
90 | O=C(NCc1ccc(OCC2CC2)nc1)c1cccc2cn[nH]c12 | 79.9% (active)
91 | Cc1occc1-c1nnc(SCc2nnc(-c3ccco3)o2)o1 | 92.5% (active)
92 | CC(C)c1ccc(-c2csc3ncn(-n4cccc4)c(=O)c23)cc1 | 12.8% (inactive)
93 | O=C(Nc1ccc2c(c1)CCC2)C1CCN(C(=O)OCC(F)(F)F)CC1 | 49.5% (inactive)
94 | Cc1cc(-c2n[nH]c(=S)o2)c(C)n1-c1ccccc1 | 70.3% (active)
95 | CC(C)c1cc(=O)[nH]c(-n2nc(-c3cccs3)cc2NC(=O)c2cccc(F)c2)n1 | 99.2% (active)
96 | CCC(Nc1ccccc1)c1nc(C2CCC2)no1 (stereo unspecified) | 44.9% (inactive)
97 | O=C(Nc1ccc(Oc2ccccc2F)cc1)C1CCN(C(=O)C2CC23CCC3)CC1 (stereo unspecified) | 91.3% (active)
98 | CC(C)(C)OC(=O)c1cccc(NC2Cc3ccccc3C2)c1 | 29.1% (inactive)
99 | CN(Cc1ccc(Br)cc1)CC(O)COc1cccc(Br)c1 (stereo unspecified) | 46.8% (inactive)
100 | CCOc1ccc(Nc2nc(-c3c(C)nc4ccccn34)cs2)cc1 | 61.2% (active)
101 | Brc1ccc2nc(CSc3nc4ccccc4s3)cn2c1 | inactive
102 | CC(C)c1ccc(OP(N)(=O)Oc2ccccc2F)cc1 (stereo unspecified) | 12.2% (inactive)
103 | CN(Cc1ccccc1)c1ncnc(Oc2ccc3c(c2)OCO3)c1N | 28% (inactive)
104 | Cc1cccc(CO[C@]2(C(=O)NCC3CCCO3)CC(OCc3ccc(F)cc3)[C@H](O)[C@H](O)C2)c1 (stereo partly specified) | -13% (inactive)
105 | Cc1sc(NC2CCCC2)nc1-c1ccc(F)c(F)c1 | 34.8% (inactive)
106 | Cc1nc(-n2nc(-c3cccs3)cc2NC(=O)c2ccc(F)cc2)[nH]c(=O)c1C | 99.3% (active)
